Source: PubChem BioAssay (NCI)
The panel holds about 83,000 compounds, 20% with a hit somewhere; the sample as a whole holds those more often.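 Plates (96-well) were seeded with cells, treated with compound at one concentration, and incubated for 48 hours before percent growth was determined.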 Unmarked numbers belong to inactive results. The source made the active and inactive calls. Rule for the calls: active = growth percent below 10; inactive = the rest.

What was measured:
Experiment in all cases: NCI-60 one-dose screen, 48 h (100 = growth as untreated, 0 = no growth, -100 = all killed)
Conditions in all cases: 10 µM unless noted
[1] = test system: HCT-15 colon
[2] = test system: HT29 colon
[3] = test system: SNB-75 CNS
[4] = test system: SNB-19 CNS
[5] = test system: U251 CNS
[6] = test system: PC-3 prostate
[7] = test system: SK-MEL-5 melanoma
[8] = test system: UACC-62 melanoma
[9] = test system: LOX IMVI melanoma
[10] = test system: SK-MEL-28 melanoma
[11] = test system: SK-MEL-2 melanoma
[12] = test system: EKVX NSCLC
[13] = test system: SN12C renal
[14] = test system: UO-31 renal
[15] = test system: TK-10 renal
[16] = test system: ACHN renal
[17] = test system: CAKI-1 renal
[18] = test system: A498 renal
[19] = test system: CCRF-CEM leukemia
[20] = test system: MOLT-4 leukemia

SMILES: COc1ccc2c(O)cc3c(c2c1)[C@H](CCl)CN3C(=O)c1cc2cc(NC(=O)CCN3CCOCC3)ccc2[se]1
- growth [1]: 0% (active)
- growth [2]: -39.8% (active)
- growth [3]: -87.8% (active)
- growth [4]: -76.2% (active)
- growth [5]: -85.7% (active)
- growth [6]: 74.1%
- growth [7]: -85.9% (active)
- growth [8]: -76.4% (active)
- growth [9]: -62.5% (active)
- growth [10]: -58.7% (active)
- growth [11]: -84.3% (active)
- growth [12]: -59.3% (active)
- growth [13]: -88.1% (active)
- growth [14]: -46.9% (active)
- growth [15]: -32.2% (active)
- growth [16]: -1.81% (active)
- growth [17]: -26.3% (active)
- growth [18]: -90.9% (active)
- growth [19]: 76%
- growth [20]: 74.2%

SMILES: NS(=O)(=O)Oc1cccc(-c2nc3sccn3c2-c2ccccc2)c1
- growth [1]: 29%
- growth [2]: 27%
- growth [3]: -9.42% (active)
- growth [4]: 51.1%
- growth [5]: 36.3%
- growth [6]: 72.4%
- growth [7]: 32.3%
- growth [8]: 36.3%
- growth [9]: 49.5%
- growth [10]: 60.4%
- growth [11]: 55.6%
- growth [12]: 66.7%
- growth [13]: 53%
- growth [14]: 68.8%
- growth [15]: 87.9%
- growth [16]: 75.1%
- growth [17]: 45.7%
- growth [18]: 7.63% (active)
- growth [19]: 40.2%
- growth [20]: 31.1%

SMILES: CCOc1cc(\C=N/N=C(N)/C(N)=N\N=C/c2ccc(O)c(OCC)c2)ccc1O
- growth [1]: 101%
- growth [2]: -46.5% (active)
- growth [3]: 116%
- growth [4]: 109%
- growth [5]: 95.8%
- growth [6]: 82.4%
- growth [7]: 94.2%
- growth [8]: 95.3%
- growth [9]: 103%
- growth [10]: 103%
- growth [11]: 126%
- growth [12]: 106%
- growth [13]: 101%
- growth [14]: 88.7%
- growth [15]: 127%
- growth [16]: 96.5%
- growth [17]: 94.5%
- growth [18]: 106%
- growth [19]: 49.7%
- growth [20]: 59.2%

SMILES: Cc1cc(C)n(C(=O)CSc2nc3sc4c(c3c(=O)n2-c2ccccc2)CCCCC4)n1
- growth [1]: 103%
- growth [2]: 105%
- growth [3]: 89.6%
- growth [4]: 95.4%
- growth [5]: 97.4%
- growth [6]: 99%
- growth [7]: 93%
- growth [8]: 95.6%
- growth [9]: 98.9%
- growth [10]: 110%
- growth [11]: 98.3%
- growth [12]: 97%
- growth [13]: 91.9%
- growth [14]: 90.6%
- growth [15]: 101%
- growth [16]: 100%
- growth [17]: 95.2%
- growth [18]: 99.5%
- growth [19]: 95.5%
- growth [20]: 95.2%

SMILES: COC(=O)[C@H](C)NC(=O)c1ccc(NC(=O)c2[nH]c(C)c(Cl)c2Cl)c(OCCN)c1
- growth [1]: 99.9%
- growth [2]: 109%
- growth [3]: 98.6%
- growth [4]: 101%
- growth [5]: 110%
- growth [6]: 98.5%
- growth [7]: 99.2%
- growth [8]: 103%
- growth [9]: 96.2%
- growth [10]: 110%
- growth [11]: 121%
- growth [12]: 103%
- growth [13]: 97.5%
- growth [14]: 98.2%
- growth [15]: 112%
- growth [16]: 99%
- growth [17]: 96%
- growth [18]: 88.9%
- growth [19]: 97.8%
- growth [20]: 91.2%

SMILES: CC1(C)C2=C(C(=O)N1Cc1ccccc1)C(c1ccco1)N(C(=O)C1CCC1)CCN2 (stereo not given)
- growth [1]: 109%
- growth [2]: 106%
- growth [3]: 83.7%
- growth [4]: 98.9%
- growth [5]: 100%
- growth [6]: 95.2%
- growth [7]: 105%
- growth [8]: 91.7%
- growth [9]: 96.8%
- growth [10]: 115%
- growth [11]: 94.3%
- growth [12]: 97.4%
- growth [13]: 93.4%
- growth [14]: 90.5%
- growth [15]: 93.9%
- growth [16]: 111%
- growth [17]: 91.9%
- growth [18]: 113%
- growth [19]: 105%
- growth [20]: 102%

SMILES: O=C(Nc1cccc2c1C(=O)c1cccc(NC(=O)c3ccc(C(=O)Nc4cccc5c4C(=O)c4cccc(NC(=O)c6ccccc6)c4C5=O)cc3)c1C2=O)c1ccccc1
- growth [1]: 105%
- growth [2]: 112%
- growth [3]: 89.7%
- growth [4]: 105%
- growth [5]: 101%
- growth [6]: 87.7%
- growth [7]: 105%
- growth [8]: 89%
- growth [9]: 102%
- growth [10]: 103%
- growth [11]: 73.1%
- growth [12]: 86.5%
- growth [13]: 96.6%
- growth [14]: 72.9%
- growth [15]: 121%
- growth [16]: 99.9%
- growth [17]: 108%
- growth [18]: 117%
- growth [19]: 115%
- growth [20]: 75.2%

SMILES: Cn1cc(-c2nc(-c3c[nH]c4ccncc34)cs2)c2cc(F)ccc21
- growth [1]: -81.8% (active)
- growth [2]: -80.4% (active)
- growth [3]: -95% (active)
- growth [4]: -80.3% (active)
- growth [5]: -89.1% (active)
- growth [6]: -73.1% (active)
- growth [7]: -97.9% (active)
- growth [8]: -85.7% (active)
- growth [9]: -94.5% (active)
- growth [10]: -95.1% (active)
- growth [11]: -58.7% (active)
- growth [12]: -75.4% (active)
- growth [13]: -87.9% (active)
- growth [14]: -93.2% (active)
- growth [15]: -49.3% (active)
- growth [16]: -99.6% (active)
- growth [17]: -90.9% (active)
- growth [18]: -63.5% (active)
- growth [19]: -41.6% (active)
- growth [20]: -58.3% (active)

SMILES: COc1ccc(Cn2cc3c(c2)-c2oncc2CC3)cc1
- growth [1]: 54.8%
- growth [2]: 9.48% (active)
- growth [3]: 50.6%
- growth [4]: 71.8%
- growth [5]: 42.8%
- growth [6]: 82.3%
- growth [7]: 49.7%
- growth [8]: 38.6%
- growth [9]: 59%
- growth [10]: 69.9%
- growth [11]: 68%
- growth [12]: 66.3%
- growth [13]: 77.8%
- growth [14]: 68.2%
- growth [15]: 101%
- growth [16]: 99.2%
- growth [17]: 64%
- growth [18]: 57.7%
- growth [19]: 35.2%
- growth [20]: 58%

SMILES: CCOc1ccc(-c2cc(C3(S(=O)(=O)c4ccc(C)cc4)CC=CC3)on2)cc1
- growth [1]: 75.3%
- growth [2]: 77.7%
- growth [3]: 97.3%
- growth [4]: 95.4%
- growth [5]: 89.4%
- growth [6]: 75.2%
- growth [7]: 69.8%
- growth [8]: 66.7%
- growth [9]: 91.1%
- growth [10]: 115%
- growth [11]: 90.3%
- growth [12]: 68.8%
- growth [13]: 87%
- growth [14]: 81.4%
- growth [15]: 94.1%
- growth [16]: 86.8%
- growth [17]: 83.2%
- growth [18]: 72.1%
- growth [19]: 76.6%
- growth [20]: 76.8%

SMILES: Cc1ccc(C(=O)Nc2ccc(CN3CCN(C)CC3)c(C(F)(F)F)c2)cc1C#Cc1cnc(N)c2ccccc12
- growth [1]: -69.2% (active)
- growth [2]: -12.8% (active)
- growth [3]: -70.4% (active)
- growth [4]: -66.1% (active)
- growth [5]: -70.5% (active)
- growth [6]: 3.18% (active)
- growth [7]: -85.4% (active)
- growth [8]: 4.11% (active)
- growth [9]: -94.5% (active)
- growth [10]: -86% (active)
- growth [11]: -26.6% (active)
- growth [12]: 36%
- growth [13]: 11.3%
- growth [14]: -34.9% (active)
- growth [15]: 29.9%
- growth [16]: -91.8% (active)
- growth [17]: -81.6% (active)
- growth [18]: -32.5% (active)
- growth [19]: -15.7% (active)
- growth [20]: -45.2% (active)

SMILES: COc1ccc(C(c2cc(OC)c(OC)c(OC)c2)n2cncn2)cc1O (stereo not given)
- growth [1]: 14%
- growth [2]: 5.3% (active)
- growth [3]: 48.6%
- growth [4]: 33.3%
- growth [5]: 15.3%
- growth [6]: 21.2%
- growth [7]: 14.6%
- growth [8]: 32%
- growth [9]: 43.5%
- growth [10]: 57%
- growth [11]: 55.9%
- growth [12]: 39.8%
- growth [13]: 39.3%
- growth [14]: 58%
- growth [15]: 61.3%
- growth [16]: 52.4%
- growth [17]: 40.4%
- growth [18]: 9.66% (active)
- growth [19]: 9.34% (active)
- growth [20]: 16.7%

SMILES: COc1ccc(NC(=O)CSc2oc(-c3ccccc3)nc2S(=O)(=O)c2ccc(Cl)cc2)c(OC)c1
- growth [1]: 73.7%
- growth [2]: 70.3%
- growth [3]: -1.47% (active)
- growth [4]: 55.4%
- growth [5]: 50.6%
- growth [6]: 61%
- growth [7]: 66.3%
- growth [8]: 41.4%
- growth [9]: 76.1%
- growth [10]: 67.1%
- growth [11]: 66.4%
- growth [12]: 74.7%
- growth [13]: 75.8%
- growth [14]: 61.6%
- growth [15]: 67.1%
- growth [16]: 36.6%
- growth [17]: 86.1%
- growth [18]: 49.9%
- growth [19]: 89.1%
- growth [20]: 73%

SMILES: CC(C)(C)n1cc(-c2ccnc(NCCNS(=O)(=O)c3cccc4ccccc34)c2)c(-c2cccc(O)c2)n1
- growth [1]: 20.9%
- growth [2]: 6.71% (active)
- growth [3]: 37.9%
- growth [4]: 88%
- growth [5]: 57.5%
- growth [6]: 59%
- growth [7]: 45.1%
- growth [8]: 76.9%
- growth [9]: 61.8%
- growth [10]: 83.4%
- growth [11]: 81.7%
- growth [12]: 69.8%
- growth [13]: 72.5%
- growth [14]: 70.2%
- growth [15]: 97.2%
- growth [16]: 70.1%
- growth [17]: 73.7%
- growth [18]: 73.1%
- growth [19]: 60.1%
- growth [20]: 53.4%

SMILES: Cn1cc(-c2ccc3occ(-c4cccc(-c5ccncc5)c4)c3n2)cn1
- growth [1]: 5.33% (active)
- growth [2]: 7.76% (active)
- growth [3]: -12.8% (active)
- growth [4]: 29.4%
- growth [5]: 25.4%
- growth [6]: 19.6%
- growth [7]: -46.4% (active)
- growth [8]: -15.7% (active)
- growth [9]: 14.9%
- growth [10]: 30.6%
- growth [11]: -1.75% (active)
- growth [12]: 30.7%
- growth [13]: 13.1%
- growth [14]: 11.3%
- growth [15]: 9.56% (active)
- growth [16]: 21.9%
- growth [17]: 12%
- growth [18]: -15.7% (active)
- growth [19]: 10.9%
- growth [20]: 13.2%
